Unmarked numbers belong to inactive results.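 Rule for the calls: active = unnormalized dose curve rising to cross level 40 at or below the top tested dose; inconclusive = flat fit at moderately raised activity, or poor fit; inactive = the rest.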
assay: miR-27b level by RT-PCR, dose response, miR-122 / miR-27b project, Huh7 cells, cherry-pick, activator set (AID 720492); conditions: Huh7 miR-27b levels, qRT-PCR, 48 h; series mostly up to 35 µM; miR-27b level change (relative expression (fold, unnormalized)): at the top concentration

Row | SMILES | miR-27b level change (relative expression (fold, unnormalized))
1 | CN1C(=O)c2cc(NC(=O)c3cccc(F)c3)ccc2OC[C@@H]2O[C@H](CC(=O)O)CC[C@@H]21 | 1.47
2 | CN1C(=O)c2cc(NC(=O)c3cccc(F)c3)ccc2OC[C@H]2O[C@@H](CC(=O)O)CC[C@@H]21 | 0.548
3 | CN1C(=O)c2cc(NC(=O)c3cccc(F)c3)ccc2OC[C@@H]2O[C@@H](CC(=O)O)CC[C@@H]21 | 1.95
4 | COc1ccc(S(=O)(=O)N(C)C[C@@H]2Oc3ncc(/C=C/c4ccccc4)cc3C(=O)N([C@@H](C)CO)C[C@@H]2C)cc1 | 0.977
5 | CN1C(=O)c2cc(NC(=O)c3cccc(F)c3)ccc2OC[C@@H]2O[C@H](CC(=O)O)CC[C@H]21 | 0.888
6 | COCC(=O)N(C)C[C@H]1Oc2cc(-c3ccccc3F)ccc2S(=O)(=O)N([C@@H](C)CO)C[C@H]1C | 0.955
7 | C[C@@H]1CN([C@H](C)CO)S(=O)(=O)c2ccc(C#Cc3ccncc3)cc2O[C@@H]1CN(C)C(=O)C1CCOCC1 | 0.443
8 | C[C@H]1CN([C@@H](C)CO)C(=O)c2cc(-c3ccc(C#N)cc3)cnc2O[C@H]1CN(C)Cc1cncnc1 | 0.64
9 | C[C@@H]1CN([C@H](C)CO)S(=O)(=O)c2ccc(/C=C/c3ccccc3)cc2O[C@@H]1CN(C)C(=O)c1cccnc1 | 0.812
10 | C/C=C/c1cnc2c(c1)C(=O)N([C@@H](C)CO)C[C@H](C)[C@H](CN(C)S(=O)(=O)c1ccc(OC)cc1)O2 | 1.02
11 | CO[C@@H]1CN(C)C(=O)c2cc(NC(=O)c3cccc(Oc4ccccc4)c3)ccc2OC[C@H](C)NC[C@@H]1C | 0
12 | COCC(=O)N(C)C[C@H]1Oc2cc(-c3ccccc3F)ccc2S(=O)(=O)N([C@H](C)CO)C[C@H]1C | 0.891
13 | C[C@H](CO)N1C[C@H](C)[C@H](CN(C)C(=O)C2CCOCC2)Oc2cc(C#Cc3ccncc3)ccc2S1(=O)=O | 0.279
14 | COc1cccc(-c2ccc3c(c2)O[C@H](CN(C)C(=O)C2CCOCC2)[C@H](C)CN([C@@H](C)CO)S3(=O)=O)c1 | 0.717
15 | CNC[C@@H]1Oc2cc(C#CC3CCCCC3)ccc2S(=O)(=O)N([C@@H](C)CO)C[C@@H]1C | 0.787
16 | COCC(=O)N(C)C[C@H]1Oc2cc(-c3ccc(C#N)cc3)ccc2S(=O)(=O)N([C@@H](C)CO)C[C@H]1C | 1.15
17 | C[C@H]1CN([C@@H](C)CO)S(=O)(=O)c2ccc(C#Cc3ccncc3)cc2O[C@@H]1CN(C)C(=O)C1CCOCC1 | 0.367
18 | C[C@@H]1CN([C@@H](C)CO)S(=O)(=O)c2ccc(C#Cc3ccncc3)cc2O[C@@H]1CN(C)C(=O)C1CCOCC1 | 0.541
19 | COCC(=O)N(C)C[C@@H]1Oc2ncc(-c3ccc(C#N)cc3)cc2C(=O)N([C@@H](C)CO)C[C@@H]1C | 0.903
20 | COc1cccc(C(=O)Nc2ccc3c(c2)C(=O)N(C)C[C@@H](OC)[C@@H](C)CN[C@@H](C)CO3)c1 | 1.08
21 | CN1C(=O)c2cc(NC(=O)c3cccc(F)c3)ccc2OC[C@H]2O[C@H](CC(=O)O)CC[C@H]21 | 0.981
